# Assay results published in PubChem BioAssay (NCATS).
# Results filed as inconclusive are left out. Entries that show only a call come without a potency. Activity calls are given as the source filed them. The call rests on the fitted dose curve; in most records, active means well fitted inhibition curve with a large enough effect; inconclusive means small, poorly fitted or top-dose-only effect; inactive means flat fitted curve, though single readings scatter.
# Molecular target: Aldehyde dehydrogenase, mitochondrial (Homo sapiens) (UniProt P05091)
# Assay: qHTS for Inhibitors of the Aldehyde Dehydrogenase Family (ALDH2) Primary screen (AID 2061308); further: nearly all actives have a fitted effect of over 55% in size
# Conditions: ALDH2 enzyme inhibition qHTS, 1536-well; series mostly up to 56 µM
row,Structure (SMILES),Potency
1,CC(C)CC(=O)NCCn1cc(C(=O)O)c(=O)cc1C(O)c1ccccc1 (stereo not given),inactive
2,CC(=O)OC(C)(C)/C=C/C(=O)[C@](C)(O)[C@H]1C(O)C[C@@]2(C)[C@@H]3CC=C4[C@@H](C=C(O[C@@H]5O[C@H](CO)[C@@H](O)[C@H](O)[C@H]5O)C(=O)C4(C)C)[C@]3(C)C(=O)C[C@]12C (stereo not given in full),inactive
3,CC(C)(C)NS(=O)(=O)c1ccc(-c2ccc3[nH]nc(N)c3c2)cc1,inactive
4,CC1=C(COC2OC(CO)C(O)C(O)C2O)C(C(CO)C(=O)O)CC1 (stereo not given),inactive
5,COc1ccc([C@H]2OC[C@H]3[C@@H]2CO[C@@H]3c2ccc(O[C@@H]3O[C@H](CO)C(O)[C@H](O)[C@H]3O)c(OC)c2)cc1OC (stereo not given in full),inactive
6,C[C@@]1(C(=O)O)CCC[C@@]2(C)C3=CC[C@H]4C[C@@]3(CC[C@H]12)CC4(O)CO (stereo not given in full),inactive
7,O=C(N[C@@H]1CCCc2c1cnn2-c1ccc(F)cc1F)c1ccccn1,inactive
8,C=C1C(=O)O[C@@H]2C[C@@H](C)[C@]34C[C@]5(C(=O)O[C@H]6CC(C)=C([C@H](C)CCCO)[C@H](OC(=O)C(C)CC)[C@H]65)[C@@H](C(C)=C3C[C@@H]12)[C@H]4OC(C)=O (stereo not given in full),inactive
9,CC1CC2(O)OC(=O)C3=C2C(CCC3)[C@@]12C[C@@H](c1ccoc1)OC2=O (stereo not given in full),inactive
10,CC(C)=CCC[C@](C)(O[C@@H]1O[C@H](CO[C@@H]2OC[C@@H](O)[C@H](O)[C@H]2O)[C@@H](O)[C@H](O)[C@H]1O)[C@H]1CC[C@]2(C)[C@@H]1[C@H](O)C[C@@H]1[C@@]3(C)CC[C@H](O[C@@H]4O[C@H](CO)[C@@H](O)[C@H](O)[C@H]4O)C(C)(C)[C@@H]3CC[C@]12C,inactive
